Results filed as inconclusive are left out. Active and inactive are the calls of the source. Unless noted, calls follow the shape of the dose curve; as a rule, active = well fitted curve in the direction sought with a large enough effect in the repeat runs; inconclusive = weak or mixed curves; inactive = no such curve, though single readings can be large; an effect the other way counts as inactive or inconclusive.
Experiments:
[1] = qHTS assay for small molecule agonists of the p53 signaling pathway (AID 651631; calls by dose curve; also: nearly all actives have a fitted effect of over 15% in size)
Method in brief: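 Beta-lactamase reporter activity under p53 response elements was quantified in HCT-116 cells by FRET fluorescence, following 16 h incubation with test compounds at 37 °C and 2 h substrate development at room temperature.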

[2] = qHTS assay for small molecules that induce genotoxicity in human embryonic kidney cells expressing luciferase-tagged ATAD5 (AID 651632); also: nearly all actives have a fitted effect of over 15% in size
Method in brief: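 Test compounds were delivered by pin tool onto HEK293T reporter cells (2,000/well) expressing ATAD5 fused to luciferase. After 16 hr at 37C, 5% CO2, Amplite was added for 30 min at room temperature and luminescence was measured.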

[3] = qHTS assay for small molecule agonists of the p53 signaling pathway - cell viability (AID 651633; calls by dose curve;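 also: p53RE-bla HCT reporter cells with a stable beta-lactamase p53 reporter; series mostly up to about 83 µM; nearly all actives have a fitted effect of over 30% in size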)
Method in brief: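 Viability counter-read: CellTiter-Glo luminescence (30 min, room temperature) in the same p53RE-bla plates. These plates had been exposed to compounds for 16 h at 37 C.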

[4] = qHTS assay for small molecules that induce genotoxicity in human embryonic kidney cells expressing luciferase-tagged ATAD5 - cell viability (AID 651634; calls by dose curve; also: nearly all actives have a fitted effect of over 25% in size)
Method in brief: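 Quantitative high-throughput format. HEK293T cells expressing ATAD5 fused to luciferase were plated at 2,000 cells/well and treated 15.5 hr with compound versus DMSO. Viability was determined by fluorescent live-cell protease substrate, 30 min at 37C.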

[5] = qHTS assay for small molecule disruptors of the mitochondrial membrane potential - cell viability (AID 720634; calls by dose curve;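 also: human HepG2 liver cancer cells; series mostly up to about 83 µM; nearly all actives have a fitted effect of over 20% in size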)
Method in brief: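 Same-well counter-screen: following the MMP dye addition, CellTiter-Glo was added to 1 hr compound-treated HepG2 cells and luminescence read after 30 min at room temperature.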

[6] = qHTS assay to test for compound auto fluorescence at 590 nm (red) in HepG2 cells (AID 720674)
Method in brief: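 1 hr compound incubation on HepG2 cells, 37 C, 5% CO2; plate read ex 540 nm / em 590 nm; intensities reported as Rose Bengal sodium equivalents.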

[7] = qHTS assay to test for compound auto fluorescence at 535 nm (green) in HepG2 cells (AID 720675)
[8] = qHTS assay to test for compound auto fluorescence at 460 nm (blue) in HEK293 cells (AID 720678)
Method in brief: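 Blue read-out at excitation 405 nm and emission 460 nm follows overnight compound exposure of HEK293 cells at 37C in 5% CO2. Activity is given as auto fluorescence equivalency to triamterene.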

[9] = qHTS assay to test for compound auto fluorescence at 590 nm (red) in HEK293 cells (AID 720679)
Method in brief: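 Red channel, Ex/Em 540/590nm; signal expressed as equivalency to Rose Bengal sodium. HEK293, 2,000 cells/well, 10% dialyzed FBS; 23 nL compound pinned after 4-5 hr attachment; overnight 37C/5% CO2 before reading.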

[10] = qHTS assay to test for compound auto fluorescence at 535 nm (green) in HEK293 cells (AID 720680)
[11] = qHTS assay to test for compound auto fluorescence at 460 nm (blue) in HEK293 cell free culture (AID 720681)
Method in brief: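 Blue fluorescence (Ex 405/Em 460 nm, triamterene-equivalent) was read immediately after pin transfer of compound or DMSO into medium (DMEM, 10% FBS) without cells.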

[12] = qHTS assay to test for compound auto fluorescence at 535 nm (green) in HEK293 cell free culture (AID 720682)
Method in brief: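 Each library compound, or DMSO control, is added by pintool to medium alone, comprising DMEM and 10% FBS. Emission at 535 nm following 485 nm excitation is quantified against fluorescein.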

[13] = qHTS assay to test for compound auto fluorescence at 590 nm (red) in HEK293 cell free culture (AID 720683)
Method in brief: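 Red-channel autofluorescence of compounds in culture medium (DMEM, 10% FBS), no cells, measured at 540/590 nm. Rose Bengal sodium is the reference fluorophore for equivalence.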

[14] = qHTS assay to test for compound auto fluorescence at 590 nm (red) in HepG2 cell free culture (AID 720684)
Method in brief: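 Cell-free; medium MEM + 10% FBS; compound or DMSO added by pintool; read Ex 540/Em 590 nm; Rose Bengal sodium as red reference fluorophore.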

[15] = qHTS assay to test for compound auto fluorescence at 460 nm (blue) in HepG2 cell free culture (AID 720685)
Method in brief: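 Cell-free plates of MEM plus 10% FBS received 23 nL compound or DMSO vehicle; blue-channel (405/460 nm) intensity scored against triamterene as reference fluorophore.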

[16] = qHTS assay to test for compound auto fluorescence at 535 nm (green) in HepG2 cell free culture (AID 720686)
[17] = qHTS assay to test for compound auto fluorescence at 460 nm (blue) in HepG2 cells (AID 720687)
Method in brief: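 Blue-channel autofluorescence (Ex/Em 405/460 nm, triamterene-equivalent) was measured after 1 hr compound exposure at 37 C, 5% CO2. Cells were HepG2, plated overnight at 37 C in MEM plus 10% FBS.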

[18] = biological target: Glucocorticoid receptor (Homo sapiens) (UniProt P04150); assay: qHTS assay to identify small molecule agonists of the glucocorticoid receptor (GR) signaling pathway (AID 720691; active = well fitted activation curve with a large enough effect in the signal ratio in the repeat runs, not every such curve was filed as active; the % refers to the signal ratio)
Sequence of Glucocorticoid receptor (Homo sapiens) (P04150 whole entry, looked up): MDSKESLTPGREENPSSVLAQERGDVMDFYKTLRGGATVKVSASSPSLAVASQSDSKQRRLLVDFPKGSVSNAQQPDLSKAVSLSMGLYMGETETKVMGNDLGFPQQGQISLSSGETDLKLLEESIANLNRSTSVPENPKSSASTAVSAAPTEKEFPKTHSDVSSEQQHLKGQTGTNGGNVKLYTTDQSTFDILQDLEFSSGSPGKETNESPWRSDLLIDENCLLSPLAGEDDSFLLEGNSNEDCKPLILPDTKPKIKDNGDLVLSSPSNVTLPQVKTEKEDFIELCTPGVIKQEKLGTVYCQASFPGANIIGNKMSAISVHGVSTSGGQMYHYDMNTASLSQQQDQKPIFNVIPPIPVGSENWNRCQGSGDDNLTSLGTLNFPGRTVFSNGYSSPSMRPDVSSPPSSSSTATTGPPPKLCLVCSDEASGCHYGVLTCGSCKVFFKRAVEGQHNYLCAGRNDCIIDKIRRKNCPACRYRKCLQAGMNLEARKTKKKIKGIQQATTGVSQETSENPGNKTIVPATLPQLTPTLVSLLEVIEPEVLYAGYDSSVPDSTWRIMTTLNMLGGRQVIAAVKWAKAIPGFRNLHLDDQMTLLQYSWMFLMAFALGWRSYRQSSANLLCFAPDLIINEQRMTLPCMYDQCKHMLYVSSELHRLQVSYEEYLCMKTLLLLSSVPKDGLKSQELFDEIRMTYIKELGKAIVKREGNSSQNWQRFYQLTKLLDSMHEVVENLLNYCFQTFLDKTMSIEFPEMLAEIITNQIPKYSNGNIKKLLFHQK
Method in brief: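 A HeLa cervical cancer line expressing GR and a glucocorticoid response element-driven beta-lactamase gene is treated with compounds for 18 h; LiveBLAzer B/G FRET substrate is then applied and fluorescence read.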

[19] = biological target: Glucocorticoid receptor (Homo sapiens) (UniProt P04150); assay: qHTS assay to identify small molecule antagonists of the glucocorticoid receptor (GR) signaling pathway (AID 720692; active = well fitted inhibition curve with a large enough effect in the signal ratio in the repeat runs, not every such curve was filed as active; the % refers to the signal ratio)
Method in brief: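 GRE-bla HeLa line, dex-stimulated (5 nM final). Compound exposure 18 h, 37 C. Beta-lactamase FRET read after 2 h RT substrate.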

[20] = qHTS assay for small molecule disruptors of the mitochondrial membrane potential (AID 720635)
Method in brief: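 Mitochondrial membrane potential tracked with Mito-MPS dye, red aggregates (ex 540/em 590 nm) against green monomers (ex 490/em 535 nm). Compound treatment 1 hr at 37C, dye 30 min in HepG2.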

Measured: Potency

CC1=CC(=O)/C(=C(/C)O)C(=O)O1
not listed: [20]
inactive: all other assays above

FC(F)(F)C(F)(F)C(F)(F)C(F)(F)C(F)(F)C(F)(F)CCI
not listed: [18] | [19]
inactive: all other assays above

CCOC(=S)SSC(=S)OCC
not listed: [12]
inactive: all other assays above

CCCCCCCCN(C)C
not listed: [12] | [17]
inactive: all other assays above

O=C(c1ccc(O)cc1)c1ccc(O)cc1
not listed: [20]
inactive: all other assays above

CCCCCCCCCCCCCCCBr
not listed: [19] | [20]
inactive: all other assays above

C=CCCCCCC
inactive: all assays above

COc1ccc2[nH]c(S(=O)Cc3ncc(C)c(OC)c3C)nc2n1 (configuration not stated)
not listed: [11] | [15]
inactive: all other assays above

Cc1cccc(Oc2ccccc2)c1
not listed: [11] | [12]
inactive: all other assays above

c1ccc(CNCc2ccccc2)cc1
not listed: [19] | [20]
inactive: all other assays above

CC(=O)OCCc1ccccc1
not listed: [11]
inactive: all other assays above

CCCC(=O)OCC
not listed: [20]
inactive: all other assays above

N#CCc1cccc(C(F)(F)F)c1
inactive: all assays above

C[Si](C)O[Si](C)(C)O[Si](C)(C)O[Si](C)C
not listed: [20]
inactive: all other assays above

— PubChem BioAssay (Tox21)
